The results in this text go back to the supplement of paper PMC11732987, “Enantioselective OTUD7B fragment discovery through chemoproteomics screening and high-throughput optimisation” (Communications Chemistry, 2025).

Common to all, as to experiment: log2 ratio of Biotin-Ahx-Ub-VS probe labelling (fragment/DMSO); higher = less target engagement (more negative = stronger competition), active = hit call of the paper (q ≤ 0.05, log2 ratio ≤ -1)
Settings in all cases: compound concentration: 200 uM; treatment time: 3 h

For one experiment, the target named is T1, USP19 (UniProt O94966).
T1 sequence (whole entry): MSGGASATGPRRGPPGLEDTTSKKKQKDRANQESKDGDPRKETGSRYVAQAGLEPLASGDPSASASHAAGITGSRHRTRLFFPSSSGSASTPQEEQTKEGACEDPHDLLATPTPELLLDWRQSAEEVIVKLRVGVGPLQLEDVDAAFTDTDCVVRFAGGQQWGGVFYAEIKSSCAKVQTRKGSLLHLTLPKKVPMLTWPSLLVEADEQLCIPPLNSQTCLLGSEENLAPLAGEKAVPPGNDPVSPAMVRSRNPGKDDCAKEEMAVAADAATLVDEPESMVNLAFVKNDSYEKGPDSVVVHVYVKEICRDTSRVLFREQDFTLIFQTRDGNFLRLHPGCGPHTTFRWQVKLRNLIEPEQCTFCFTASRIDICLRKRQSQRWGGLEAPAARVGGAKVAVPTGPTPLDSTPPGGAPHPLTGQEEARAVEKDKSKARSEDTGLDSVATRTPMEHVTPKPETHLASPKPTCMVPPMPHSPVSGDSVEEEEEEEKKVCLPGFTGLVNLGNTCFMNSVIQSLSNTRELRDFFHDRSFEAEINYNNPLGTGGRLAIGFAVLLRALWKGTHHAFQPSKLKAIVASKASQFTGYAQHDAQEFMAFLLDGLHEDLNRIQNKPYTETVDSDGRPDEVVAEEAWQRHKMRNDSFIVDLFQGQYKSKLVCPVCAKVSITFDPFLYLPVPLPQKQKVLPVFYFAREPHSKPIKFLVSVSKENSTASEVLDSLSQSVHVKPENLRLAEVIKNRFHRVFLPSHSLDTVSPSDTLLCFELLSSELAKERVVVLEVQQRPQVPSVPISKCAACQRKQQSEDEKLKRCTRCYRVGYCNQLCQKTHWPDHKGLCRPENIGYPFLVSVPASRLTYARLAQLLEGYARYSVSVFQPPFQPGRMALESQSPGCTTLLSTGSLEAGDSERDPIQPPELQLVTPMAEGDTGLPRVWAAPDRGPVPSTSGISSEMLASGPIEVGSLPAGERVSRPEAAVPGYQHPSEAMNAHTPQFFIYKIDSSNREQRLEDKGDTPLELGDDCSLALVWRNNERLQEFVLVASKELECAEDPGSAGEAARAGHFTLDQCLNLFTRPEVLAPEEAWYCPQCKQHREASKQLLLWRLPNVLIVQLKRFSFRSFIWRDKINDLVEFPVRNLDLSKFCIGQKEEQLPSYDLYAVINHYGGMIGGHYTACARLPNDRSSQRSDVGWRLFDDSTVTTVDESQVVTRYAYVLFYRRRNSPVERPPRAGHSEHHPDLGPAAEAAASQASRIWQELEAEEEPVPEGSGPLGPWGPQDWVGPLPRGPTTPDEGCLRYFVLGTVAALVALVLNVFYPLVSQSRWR
Summed up: (§1)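 Triplicate samples of HEK293T lysate, 495 µg each, received fragment at 200 µM or vehicle for 3 h, followed by Biotin-Ahx-Ub-VS (0.5 µM final) for 1 h. After NeutrAvidin enrichment of labelled DUBs and LysC/trypsin digestion, peptides were run by diaPASEF LC-MS/MS. The values are average log2 fragment/vehicle ratios from global-median-normalised Spectronaut label-free quantities, tested by unpaired t-test on proteins having ≥2 unique peptides.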

The next experiment concerns the target T2, USP22 (UniProt Q9UPT9).
T2 sequence (whole entry): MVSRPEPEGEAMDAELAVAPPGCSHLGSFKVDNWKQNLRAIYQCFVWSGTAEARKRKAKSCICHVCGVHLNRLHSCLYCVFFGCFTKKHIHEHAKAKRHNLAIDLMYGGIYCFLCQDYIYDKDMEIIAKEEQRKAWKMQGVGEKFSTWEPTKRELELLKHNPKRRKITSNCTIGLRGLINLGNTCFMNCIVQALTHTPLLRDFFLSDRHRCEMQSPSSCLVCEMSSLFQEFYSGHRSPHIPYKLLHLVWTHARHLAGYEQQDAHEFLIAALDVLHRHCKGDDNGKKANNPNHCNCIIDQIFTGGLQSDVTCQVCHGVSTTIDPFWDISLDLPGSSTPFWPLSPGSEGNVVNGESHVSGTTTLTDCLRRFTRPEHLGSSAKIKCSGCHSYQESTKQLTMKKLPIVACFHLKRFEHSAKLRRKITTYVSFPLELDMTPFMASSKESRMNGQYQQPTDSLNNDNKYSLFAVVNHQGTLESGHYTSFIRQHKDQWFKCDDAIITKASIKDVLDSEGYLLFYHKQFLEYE
Summed up:
as §1

A further experiment concerns the target USP24 (UniProt Q9UPU5). Summed up: as §1
In another experiment the target is T3, USP25 (UniProt Q9UHP3).
T3 sequence (whole entry): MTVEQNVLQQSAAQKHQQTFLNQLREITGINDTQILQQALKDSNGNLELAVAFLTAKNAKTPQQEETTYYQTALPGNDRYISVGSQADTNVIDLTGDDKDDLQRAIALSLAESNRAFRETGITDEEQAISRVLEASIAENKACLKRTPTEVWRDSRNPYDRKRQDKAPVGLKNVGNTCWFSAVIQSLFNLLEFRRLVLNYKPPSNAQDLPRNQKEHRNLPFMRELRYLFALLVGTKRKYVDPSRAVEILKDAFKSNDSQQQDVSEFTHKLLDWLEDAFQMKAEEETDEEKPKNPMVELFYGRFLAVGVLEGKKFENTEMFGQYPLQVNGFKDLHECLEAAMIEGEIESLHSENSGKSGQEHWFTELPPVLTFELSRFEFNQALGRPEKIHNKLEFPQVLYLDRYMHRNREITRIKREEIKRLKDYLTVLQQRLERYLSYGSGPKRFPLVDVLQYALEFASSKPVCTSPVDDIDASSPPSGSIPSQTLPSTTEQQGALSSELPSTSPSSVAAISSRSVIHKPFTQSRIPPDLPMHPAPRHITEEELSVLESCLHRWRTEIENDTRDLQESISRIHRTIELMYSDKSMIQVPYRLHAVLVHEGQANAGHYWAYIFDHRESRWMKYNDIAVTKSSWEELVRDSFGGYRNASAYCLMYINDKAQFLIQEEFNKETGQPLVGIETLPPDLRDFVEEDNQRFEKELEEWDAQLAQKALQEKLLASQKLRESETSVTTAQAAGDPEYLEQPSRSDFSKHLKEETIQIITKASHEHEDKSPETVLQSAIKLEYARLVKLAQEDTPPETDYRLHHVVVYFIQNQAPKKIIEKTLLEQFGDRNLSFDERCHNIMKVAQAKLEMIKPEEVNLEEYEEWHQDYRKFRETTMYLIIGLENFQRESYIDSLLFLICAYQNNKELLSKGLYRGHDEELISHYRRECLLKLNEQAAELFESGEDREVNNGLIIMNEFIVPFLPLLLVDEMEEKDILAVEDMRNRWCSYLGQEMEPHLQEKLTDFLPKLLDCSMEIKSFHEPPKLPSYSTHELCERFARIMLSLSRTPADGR
Summed up: as §1

Another experiment deals with T4, USP28 (UniProt Q96RU2).
T4 sequence (whole entry): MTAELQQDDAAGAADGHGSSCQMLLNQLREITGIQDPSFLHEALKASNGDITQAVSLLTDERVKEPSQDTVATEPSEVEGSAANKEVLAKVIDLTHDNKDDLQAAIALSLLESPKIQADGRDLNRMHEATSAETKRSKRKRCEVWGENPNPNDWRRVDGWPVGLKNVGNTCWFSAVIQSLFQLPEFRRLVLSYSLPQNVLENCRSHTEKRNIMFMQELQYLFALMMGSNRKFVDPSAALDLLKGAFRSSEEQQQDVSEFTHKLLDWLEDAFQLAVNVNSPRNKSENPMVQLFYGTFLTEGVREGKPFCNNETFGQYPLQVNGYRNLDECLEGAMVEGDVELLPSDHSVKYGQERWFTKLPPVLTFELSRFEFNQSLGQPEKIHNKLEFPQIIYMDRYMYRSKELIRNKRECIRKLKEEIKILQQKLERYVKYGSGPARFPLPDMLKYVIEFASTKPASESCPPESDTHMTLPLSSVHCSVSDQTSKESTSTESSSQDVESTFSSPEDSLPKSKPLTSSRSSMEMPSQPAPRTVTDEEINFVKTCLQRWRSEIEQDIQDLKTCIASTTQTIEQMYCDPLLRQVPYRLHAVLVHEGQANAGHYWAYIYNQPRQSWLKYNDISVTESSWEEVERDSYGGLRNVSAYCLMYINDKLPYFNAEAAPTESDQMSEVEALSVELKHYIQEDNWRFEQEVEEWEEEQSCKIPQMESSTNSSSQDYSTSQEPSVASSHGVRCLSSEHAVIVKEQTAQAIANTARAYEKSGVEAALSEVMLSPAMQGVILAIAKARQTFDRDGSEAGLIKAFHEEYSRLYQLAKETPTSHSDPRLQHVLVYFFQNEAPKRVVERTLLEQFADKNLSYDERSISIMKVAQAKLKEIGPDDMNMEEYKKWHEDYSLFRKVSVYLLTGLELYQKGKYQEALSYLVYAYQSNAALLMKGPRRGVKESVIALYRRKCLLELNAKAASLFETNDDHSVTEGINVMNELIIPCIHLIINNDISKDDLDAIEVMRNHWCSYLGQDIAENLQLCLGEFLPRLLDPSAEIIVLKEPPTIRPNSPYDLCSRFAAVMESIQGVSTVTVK
Summed up: as §1

Values without a mark were called inactive.

Sequence of USP24 (Q9UPU5 whole entry): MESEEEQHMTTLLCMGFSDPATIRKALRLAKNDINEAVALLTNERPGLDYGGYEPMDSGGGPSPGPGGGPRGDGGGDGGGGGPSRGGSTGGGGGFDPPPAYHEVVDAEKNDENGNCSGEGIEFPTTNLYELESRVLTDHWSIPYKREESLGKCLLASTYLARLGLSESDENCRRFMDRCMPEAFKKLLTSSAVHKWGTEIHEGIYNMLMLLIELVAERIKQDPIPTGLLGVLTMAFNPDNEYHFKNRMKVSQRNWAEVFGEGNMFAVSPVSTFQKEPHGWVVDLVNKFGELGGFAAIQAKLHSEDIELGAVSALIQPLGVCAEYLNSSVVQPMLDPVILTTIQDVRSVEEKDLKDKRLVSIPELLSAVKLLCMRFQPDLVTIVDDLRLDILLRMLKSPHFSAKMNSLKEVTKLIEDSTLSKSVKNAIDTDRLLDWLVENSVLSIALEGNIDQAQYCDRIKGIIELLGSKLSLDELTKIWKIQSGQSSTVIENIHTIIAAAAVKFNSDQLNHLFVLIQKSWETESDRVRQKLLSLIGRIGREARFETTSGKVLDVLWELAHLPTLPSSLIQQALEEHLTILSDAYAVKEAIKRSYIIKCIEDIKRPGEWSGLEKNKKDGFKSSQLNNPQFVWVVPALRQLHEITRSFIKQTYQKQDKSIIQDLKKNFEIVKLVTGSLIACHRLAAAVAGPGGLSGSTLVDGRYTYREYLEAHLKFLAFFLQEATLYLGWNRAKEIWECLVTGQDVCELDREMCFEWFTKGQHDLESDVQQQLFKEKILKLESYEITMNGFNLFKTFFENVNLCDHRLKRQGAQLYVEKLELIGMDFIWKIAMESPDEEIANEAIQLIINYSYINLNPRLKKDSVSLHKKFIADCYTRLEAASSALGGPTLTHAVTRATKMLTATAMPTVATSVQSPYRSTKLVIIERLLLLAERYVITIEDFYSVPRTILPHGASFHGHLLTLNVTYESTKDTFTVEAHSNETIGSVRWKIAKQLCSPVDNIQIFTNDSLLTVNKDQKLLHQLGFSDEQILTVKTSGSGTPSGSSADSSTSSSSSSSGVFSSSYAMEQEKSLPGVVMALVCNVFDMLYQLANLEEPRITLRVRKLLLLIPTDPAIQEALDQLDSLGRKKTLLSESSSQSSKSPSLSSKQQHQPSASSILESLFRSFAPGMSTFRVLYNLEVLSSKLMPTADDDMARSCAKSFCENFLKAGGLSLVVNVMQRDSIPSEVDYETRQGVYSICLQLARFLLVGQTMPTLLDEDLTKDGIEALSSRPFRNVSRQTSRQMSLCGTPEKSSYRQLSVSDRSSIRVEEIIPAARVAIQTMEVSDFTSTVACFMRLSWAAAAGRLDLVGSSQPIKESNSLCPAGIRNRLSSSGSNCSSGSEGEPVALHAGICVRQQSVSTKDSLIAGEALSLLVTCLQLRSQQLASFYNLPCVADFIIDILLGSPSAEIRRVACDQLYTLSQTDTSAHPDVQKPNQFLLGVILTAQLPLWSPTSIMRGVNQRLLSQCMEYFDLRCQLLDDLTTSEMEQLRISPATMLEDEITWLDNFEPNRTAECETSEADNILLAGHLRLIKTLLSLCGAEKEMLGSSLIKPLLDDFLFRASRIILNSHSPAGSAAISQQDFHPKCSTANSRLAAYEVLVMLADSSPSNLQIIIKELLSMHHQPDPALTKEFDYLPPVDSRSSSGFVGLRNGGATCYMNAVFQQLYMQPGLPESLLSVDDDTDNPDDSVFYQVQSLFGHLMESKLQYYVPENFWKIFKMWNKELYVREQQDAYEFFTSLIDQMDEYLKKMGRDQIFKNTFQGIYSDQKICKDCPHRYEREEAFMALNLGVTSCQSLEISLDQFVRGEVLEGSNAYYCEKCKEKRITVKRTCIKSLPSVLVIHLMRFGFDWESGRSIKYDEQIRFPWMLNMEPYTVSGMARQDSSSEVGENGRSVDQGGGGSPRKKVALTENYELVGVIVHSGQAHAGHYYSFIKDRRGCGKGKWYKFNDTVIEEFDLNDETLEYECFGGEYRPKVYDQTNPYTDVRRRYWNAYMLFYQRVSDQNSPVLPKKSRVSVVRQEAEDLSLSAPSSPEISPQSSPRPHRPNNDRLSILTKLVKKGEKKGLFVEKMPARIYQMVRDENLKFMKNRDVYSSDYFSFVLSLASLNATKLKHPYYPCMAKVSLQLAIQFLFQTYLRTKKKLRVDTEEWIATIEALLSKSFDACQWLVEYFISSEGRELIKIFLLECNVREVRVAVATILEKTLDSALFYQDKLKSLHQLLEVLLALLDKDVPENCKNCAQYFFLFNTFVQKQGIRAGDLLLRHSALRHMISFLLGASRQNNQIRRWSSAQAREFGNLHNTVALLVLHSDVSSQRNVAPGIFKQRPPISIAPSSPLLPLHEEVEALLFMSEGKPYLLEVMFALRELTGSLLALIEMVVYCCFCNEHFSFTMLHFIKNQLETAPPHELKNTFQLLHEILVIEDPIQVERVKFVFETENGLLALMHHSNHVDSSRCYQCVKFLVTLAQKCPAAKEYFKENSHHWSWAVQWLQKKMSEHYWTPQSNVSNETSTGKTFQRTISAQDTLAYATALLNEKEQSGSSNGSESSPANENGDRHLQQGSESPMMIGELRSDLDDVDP

As for `O=C(CCl)Nc1nc(-c2cccs2)cs1`, the “log2 ratio of Biotin-Ahx-Ub-VS probe labelling” value in the experiment with USP19 was -0.517; in the experiment with USP22 it was -0.167; with USP24, -1.48 (active); with USP25 it was -0.387; in the experiment with USP28, -0.678.
